Consider 13 compounds from PubChem BioAssay (NCATS).

Results filed as inconclusive are left out. The source made the active and inactive calls. Calls follow the shape of the dose curve; as a rule, active = well fitted inhibition curve with a large enough effect; inconclusive = small, poorly fitted or top-dose-only effect; inactive = no such curve, though single readings can be large or run the other way.
% is scaled to controls: 0 for no effect and ±100 for the full control effect; potency is read from the fitted curve at half-maximal effect.

This assay concerns the target Aldehyde dehydrogenase 1A1 (Homo sapiens) (UniProt P00352). Kind of assay: qHTS for Inhibitors of the Aldehyde Dehydrogenase Family (ALDH1A1) Confirmatory screens (AID 2061316). Also: nearly all actives have a fitted effect of over 65% in size. Particulars: ALDH inhibition qHTS; series mostly up to 47.3 µM; activity change, negative = inhibition: at the top concentration. A general note: qHTS replaces the single test concentration by a dilution series.
`Nc1scc2c(C(=O)O)nn(-c3ccccc3)c(=O)c12`: the Potency was 5.04 µM (active).
For the compound `O=C1Nc2ccccc2/C1=C/c1cc(Cl)c(O)c(Cl)c1`, the Potency is 17.9 µM (active).
Still for that read-out and setting: to `COC(=O)c1ccccc1-c1ccc(/C=c2\sc3nc4cc(Br)cnc4n3c2=O)o1` belongs 11.3 µM (active).
For the compound `CN1CCN(C(=O)c2ccc(-c3cnc4c(O)ccc(C(=O)O)c4c3)cc2)CC1`, the “activity change, negative = inhibition” value was 0.502% (inactive).
Still for that read-out and setting: to `O=C1Nc2ccccc2C12CC2c1cc(Cl)c(O)c(Cl)c1` (stereo not drawn) belongs -1.98% (inactive).
`Cc1cc(C)nc(NC(=S)N2CCN(c3cc(Cl)cc(Cl)n3)CC2)c1`: the Potency is 3.57 µM (active).
Consider `NC(=O)C1CCN(c2ncc(Br)s2)CC1`, for which the Potency was 4.49 µM (active).
Regarding `Cc1c(C(=O)OCC(C)(C)C)[nH]c2c1C(=O)CC(c1ccco1)C2` (stereo not drawn), the Potency is 0.896 µM (active).
In the case of `c1nc(NC[C@@H]2CCCO2)c2cc(-c3ccc4c(c3)OCO4)ccc2n1`, the Potency was 20.1 µM (active).
As for `O=C1Nc2cc(Cl)ccc2Nc2cscc21`, the Potency is 7.12 µM (active).
Still for that read-out and setting: the same measure for `COc1ccc(NC(=O)c2[nH]c(C)c(C(C)=O)c2C)cc1S(=O)(=O)Nc1ccc(C#N)cc1`: 11.3 µM (active).
For `O=C([C@H](Cc1ccc(O[S+](=O)([O-])c2ccccn2)cc1)N[S+](=O)([O-])c1cccc2cnccc12)N1CCN(c2ccccc2)CC1`, the Potency is 7.98 µM (active).
Still for that read-out and setting: the same measure for `Cc1ccc(CNc2ccccc2C(=O)Nc2nc(-c3ccccc3)cs2)cc1`: 22.5 µM (active).
